Measurements: the supplement of paper PMC12494721
Where a name gives a salt, the structure may show the parent alone.

Legend:
Settings in all cases: incubation time: 27 h, anaerobic, 37 °C;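 for the amine columns active = adjusted P below 0.05 in both replicates with a change the same way and a mean fold change under 0.8 or over 1.25; inactive = the rest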
[1] = tested on: Clostridium sporogenes DSM 1664; assay: growth (OD595) fold change vs plate DMSO controls (fold change (ratio)); higher = more growth
Method in brief: (§1)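 To obtain OD, 595 nm absorbance readings were blank-subtracted, corrected for compound background using 20 µM compound solutions in water, and multiplied by a calibration factor of 5. They came from 96-well mGAM cultures grown anaerobically for 27 h at 37 °C and shaken before reading. Growth is the fold change relative to the median of plate DMSO controls. Two biological replicates were averaged, and fold changes above 1.5 were set to NA.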

Escherichia coli IAI1 [2] = assay: as above
Method in brief: as §1

[3] = tested on: Klebsiella aerogenes DSM 30053; assay: as above
Method in brief: as §1

[4] = tested on: Ruminococcus gnavus DSM 108212; assay: as above
Method in brief: as §1

[5] = tested on: Klebsiella aerogenes DSM 30053; assay: fold change of Histamine concentration vs plate DMSO controls (fold change (ratio)); higher = more amine produced, active = hit call of the paper (significant change in both replicates, either direction)
Method in brief: (§2)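 Anaerobic mGAM cultures of four gut bacterial strains were grown at 37 °C for 27 h in 80 µL wells, starting at OD 0.1 before 1:1 dilution. Compounds were at 20 µM final (sweeteners 50 µM). Whole cultures were extracted with cold acetonitrile/methanol containing 0.1% formic acid and centrifuged. Amines were quantified by LC–triple-quadrupole MS (dynamic MRM) against external calibration curves and drift-corrected within batch. Each value is the fold change versus plate DMSO controls, averaged over 2 biological replicates.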

[6] = tested on: Clostridium sporogenes DSM 1664; assay: fold change of Tryptamine concentration vs plate DMSO controls (fold change (ratio)); higher = more amine produced, active = hit call of the paper (significant change in both replicates, either direction)
Method in brief: as §2

[7] = tested on: Ruminococcus gnavus DSM 108212; assay: as above
Method in brief: as §2

Escherichia coli IAI1 [8] = assay: fold change of Putrescine concentration vs plate DMSO controls (fold change (ratio)); higher = more amine produced, active = hit call of the paper (significant change in both replicates, either direction)
Method in brief: as §2

[9] = tested on: Klebsiella aerogenes DSM 30053; assay: as above
Method in brief: as §2

Escherichia coli IAI1 [10] = assay: fold change of Cadaverine concentration vs plate DMSO controls (fold change (ratio)); higher = more amine produced, active = hit call of the paper (significant change in both replicates, either direction)
Method in brief: as §2

[11] = tested on: Klebsiella aerogenes DSM 30053; assay: as above
Method in brief: as §2

[12] = tested on: Ruminococcus gnavus DSM 108212; assay: fold change of 2-Phenylethylamine concentration vs plate DMSO controls (fold change (ratio)); higher = more amine produced, active = hit call of the paper (significant change in both replicates, either direction)
Method in brief: as §2

| SMILES | growth [1] | growth (Escherichia coli IAI1 [2]) | growth [3] | growth [4] | fold change of Histamine concentration [5] | fold change of Tryptamine concentration [6] | fold change of Tryptamine concentration [7] | fold change of Putrescine concentration (Escherichia coli IAI1 [8]) | fold change of Putrescine concentration [9] | fold change of Cadaverine concentration (Escherichia coli IAI1 [10]) | fold change of Cadaverine concentration [11] | fold change of 2-Phenylethylamine concentration [12] |
| --- | --- | --- | --- | --- | --- | --- | --- | --- | --- | --- | --- | --- |
| Cn1c(=O)c2c(ncn2C)n(C)c1=O [Caffeine] (20 µM) | 1.15 | 0.986 | 0.977 | 0.963 | 1.07 (inactive) | 0.982 (inactive) | 1.06 (inactive) | 0.987 (inactive) | 0.997 (inactive) | 1.03 (inactive) | 0.987 (inactive) | 1.06 (inactive) |
| Cc1nnc(NS(=O)(=O)c2ccc(N)cc2)s1 [Sulfamethizole] (20 µM) | 0.987 | 1.05 | 1.06 | 1.12 | 0.935 (inactive) | 0.928 (inactive) | 0.884 (inactive) | 0.961 (inactive) | 0.981 (inactive) | 1.03 (inactive) | 0.995 (inactive) | 0.815 (inactive) |
| CCC(C)(CN(C)C)OC(=O)c1ccccc1 (centres undefined) [Amyleine hydrochloride] (20 µM) | 0.952 | 1.01 | 0.983 | 0.997 | 1.02 (inactive) | 0.974 (inactive) | 0.945 (inactive) | 1.04 (inactive) | 1.02 (inactive) | 1.01 (inactive) | 0.983 (inactive) | 0.874 (inactive) |
| CC1(C)O[C@@H]2C[C@H]3[C@@H]4C[C@H](F)C5=CC(=O)C=C[C@]5(C)[C@@]4(F)[C@@H](O)C[C@]3(C)[C@]2(C(=O)CO)O1 [Fluocinolone acetonide] (20 µM) | 1.13 | 1.04 | 1.01 | 0.973 | 1.06 (inactive) | 1.02 (inactive) | 0.996 (inactive) | 1.05 (inactive) | 1.04 (inactive) | 1.05 (inactive) | 1 (inactive) | 0.976 (inactive) |
| CC(=O)Oc1cc2c(s1)CCN(C(C(=O)C1CC1)c1ccccc1F)C2 (centres undefined) [Prasugrel] (20 µM) | 1.1 | 1.02 | 1 | 0.989 | 1 (inactive) | 0.957 (inactive) | 0.985 (inactive) | 0.983 (inactive) | 1.01 (inactive) | 1.03 (inactive) | 0.994 (inactive) | 0.965 (inactive) |
| CC(=O)O[C@]1(C(C)=O)CC[C@H]2[C@@H]3C=C(C)C4=CC(=O)CC[C@]4(C)[C@H]3CC[C@@]21C [Megestrol acetate] (20 µM) | 1.03 | 1.1 | 0.998 | 1.07 | 0.981 (inactive) | 1.05 (inactive) | 1.04 (inactive) | 1.2 (inactive) | 0.971 (inactive) | 0.982 (inactive) | 1.01 (inactive) | 1.04 (inactive) |
| CC(C)CN(C[C@@H](O)[C@H](Cc1ccccc1)NC(=O)O[C@H]1CCOC1)S(=O)(=O)c1ccc(N)cc1 [Amprenavir] (20 µM) | 1.1 | 1.05 | 0.974 | 0.947 | 0.92 (inactive) | 0.952 (inactive) | 1.07 (inactive) | 1.14 (inactive) | 1.01 (inactive) | 0.952 (inactive) | 1.03 (inactive) | 1.08 (inactive) |
| CCN(CC)CC#CCOC(=O)C(O)(c1ccccc1)C1CCCCC1 (centres undefined) [Oxybutynin chloride] (20 µM) | 1.01 | 0.971 | 1 | 0.917 | 1.01 (inactive) | 1.01 (inactive) | 0.977 (inactive) | 1.01 (inactive) | 1.02 (inactive) | 0.909 (inactive) | 1.01 (inactive) | 1.01 (inactive) |
| CC(C)OC(=O)C(C)(C)Oc1ccc(C(=O)c2ccc(Cl)cc2)cc1 [Fenofibrate] (20 µM) | 1.12 | 1.04 | 1.04 | 1.36 | 0.941 (inactive) | 1.03 (inactive) | 1.05 (inactive) | 1.03 (inactive) | 0.984 (inactive) | 1.03 (inactive) | 1.01 (inactive) | 1.05 (inactive) |
| COc1ccc([C@@H]2CC(=O)c3c(O)cc(O[C@@H]4O[C@H](CO[C@@H]5O[C@@H](C)[C@H](O)[C@@H](O)[C@H]5O)[C@@H](O)[C@H](O)[C@H]4O)cc3O2)cc1O [Hesperidin] (20 µM) | 1.12 | 1.05 | 1.06 | 0.984 | 0.921 (inactive) | 1.26 (active) | 1.01 (inactive) | 1.01 (inactive) | 0.934 (inactive) | 0.986 (inactive) | 1.02 (inactive) | 0.982 (inactive) |
| CC[C@H]1OC(=O)[C@H](C)[C@@H](O[C@H]2C[C@@](C)(OC)[C@@H](O)[C@H](C)O2)[C@H](C)[C@@H](O[C@@H]2O[C@H](C)C[C@H](N(C)C)[C@H]2O)[C@](C)(O)C[C@@H](C)[C@@H]2N[C@@H](COCCOC)O[C@H]([C@H]2C)[C@]1(C)O [Dirithromycin] (20 µM) | 0.228 | 0.961 | 0.964 | 0.419 | 0.987 (inactive) | 0.0683 (active) | 0.134 (active) | 0.956 (inactive) | 0.991 (inactive) | 0.998 (inactive) | 1.01 (inactive) | 0.146 (active) |
| C#C[C@]1(OC(C)=O)CC[C@H]2[C@@H]3CCC4=C[C@@H](OC(C)=O)CC[C@@H]4[C@H]3CC[C@@]21C [Ethynodiol diacetate] (20 µM) | 0.766 | 0.814 | 1.02 | 1.14 | 0.897 (inactive) | 0.966 (inactive) | 1.01 (inactive) | 0.894 (inactive) | 1 (inactive) | 1.09 (inactive) | 1.02 (inactive) | 1.02 (inactive) |
